# High-throughput results: PubChem BioAssay, Sanford-Burnham Center for Chemical Genomics
# Shown are actives, neighbours in structure and some others; about 28% of the full set was active somewhere.
# CYP2C9 activ – CYP2C9 (human) activation | activation factor at 5 µM | 96,000 tested, 1.4% active | recombinant CYP2C9, luciferin-H conversion, luminescence; active compounds read high; factor 1 = untreated enzyme, 0 = blocked;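 active means activation factor of 2 or more for CYP2C9 at a 5 µM dose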;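 further: 0 = sulfaphenazole-blocked wells and 1 = vehicle-only wells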
# CYP2C9 inh – human CYP2C9 inhibition | P11712 | CYP2C9 Supersomes, luciferin-H conversion, luminescence | inhibition, % at 5 µM | 96,000 tested, 20% active;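 active means blocking of liver enzyme CYP2C9 beyond about 50% at 5 µM, limit read from the data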
# CYP2C19 activ – activators of human cytochrome P450 2C19; 96,000 tested, under 10 active; AID 1025; activation factor at 5 µM; recombinant CYP2C19, luciferin-H EGE luminescence; active compounds read high; 0 = fully inhibited enzyme, 1 = untreated enzyme; P33261;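 active means activation factor of at least 2 at 5 µM in the primary screen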;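 further: 0 = wells with 2.5 mM tranylcypromine and 1 = vehicle-only wells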
# CYP2C19 inhib – blocks human cytochrome P450 2C19; CYP2C19 Supersomes, luciferin-H EGE luminescence, 30 min; 96,000 tested, 21% active; inhibition, % at 5 µM; P33261; AID 778;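 active means CYP2C19 inhibition above a set limit at 5 µM in the primary screen, cut at about 50% in these data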;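 further: plate controls were negative control wells for no effect and 2.5 mM tranylcypromine positive control for full effect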
# CD11b adhes enh – increases human CD11b/CD18 adhesion to fibrinogen. P05107+P11215. K562 CD11b/CD18 adhesion to fibrinogen, ATPlite luminescence. activation, % at 10 µM. 93,000 tested, 0.07% active. AID 1499;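 active means 10 µM primary screen giving 50% or more activity, confirmed by 40% or more on retest at that dose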
# Target sequence (P05107 whole entry, looked up, other chains not shown): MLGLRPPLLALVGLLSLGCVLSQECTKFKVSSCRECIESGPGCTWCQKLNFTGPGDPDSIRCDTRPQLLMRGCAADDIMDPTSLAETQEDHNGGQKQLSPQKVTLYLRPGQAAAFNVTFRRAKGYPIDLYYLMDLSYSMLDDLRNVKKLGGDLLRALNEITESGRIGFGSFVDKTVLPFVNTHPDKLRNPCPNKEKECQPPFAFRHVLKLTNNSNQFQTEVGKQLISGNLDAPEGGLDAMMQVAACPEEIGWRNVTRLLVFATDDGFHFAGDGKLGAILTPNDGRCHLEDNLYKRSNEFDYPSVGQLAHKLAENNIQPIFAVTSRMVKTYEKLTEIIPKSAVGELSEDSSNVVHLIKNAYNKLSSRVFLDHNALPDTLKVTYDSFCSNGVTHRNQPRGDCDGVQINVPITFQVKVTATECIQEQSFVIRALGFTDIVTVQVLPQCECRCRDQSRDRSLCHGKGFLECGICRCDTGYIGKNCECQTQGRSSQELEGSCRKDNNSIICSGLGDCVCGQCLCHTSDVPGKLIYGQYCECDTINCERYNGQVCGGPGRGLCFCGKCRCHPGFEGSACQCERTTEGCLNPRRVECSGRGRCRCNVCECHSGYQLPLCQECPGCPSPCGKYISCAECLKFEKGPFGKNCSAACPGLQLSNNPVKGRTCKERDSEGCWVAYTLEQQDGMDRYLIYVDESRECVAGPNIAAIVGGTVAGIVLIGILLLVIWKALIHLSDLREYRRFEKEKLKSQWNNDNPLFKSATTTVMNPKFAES
# CD11b adhes inh – CD11b/CD18-fibrinogen binding inhibition. inhibition, % at 10 µM. 93,000 tested, 0.54% active. K562 CD11b/CD18 adhesion to fibrinogen, ATPlite luminescence; Mn2+ added to activate the integrin. P05107+P11215;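 active means primary inhibition of 50% or more at 10 µM, then 40% or more on retest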
# Active calls of the source: *; · = no result given.
SMILES,CYP2C9 activ,CYP2C9 inh,CYP2C19 activ,CYP2C19 inhib,CD11b adhes enh,CD11b adhes inh
Cc1ccccc1Cn1ccc(NC(=O)c2nc3ncccn3n2)n1,0.5,46,0.9,7,-3,-7
O=C(NCc1ccncc1)C1CCN(S(=O)(=O)Cc2ccccc2)CC1,0.1,92*,0.6,44,-3,10
O=C(c1cccnc1)N1CCc2ccccc2C1,1.1,-8,0.8,25,·,·
CCC(C(=O)Nc1cccc(C(F)(F)F)c1)c1ccccc1 (centres undefined),0.3,71*,0.4,56*,·,·
COc1cc(O)oc1C=Nc1ccc(Cl)cc1Cl,0.8,18,0.3,69*,·,·
c1cn2cc(-c3ccc4c(c3)OCO4)nc2s1,0.9,10,0.9,13,-2,19
COCCn1nnnc1C(c1cccs1)N1CCN(c2nc3ccccc3s2)CC1 (centres undefined),0.1,89*,0.2,82*,-4,4
CC(=O)N1CCCc2cc(S(=O)(=O)CCC(=O)N3CCN(c4cccc(C)c4)C(C)C3)ccc21 (centres undefined),0.8,19,0.4,58*,6,-10
COCCn1c(C2CCCCC2)nc2sc3ccccc3c(=O)c2c1=O,0.2,77*,0.4,61*,14,-15
O=C(c1ccc2c(c1)OCCO2)N1CCCCC1,1,-2,0.9,12,1,-12
COC1(OC)N=C(NC(=O)Nc2ccccc2)C2(C#N)C(c3ccccc3)C12C#N (centres undefined),0.9,5,1,-4,4,-11
COC(=O)c1[nH]nc2c1C(=O)N(Cc1ccccc1)C2=O,0.8,17,1,4,3,20
NS(=O)(=O)c1ccc(NC(=O)COC(=O)CCNC(=O)NC23CC4CC(CC(C4)C2)C3)cc1,0.4,65*,0.7,30,-3,-13
O=C(O)c1cc(NCc2cccs2)ccc1N1CCOCC1,1,-1,1,-2,-2,-6
Clc1c(CSc2nc3ccccc3o2)nc2ccccn12,1,-1,0,98*,0,7
CCOC(=O)c1ccc(NC(=O)c2nccnc2C(=O)O)cc1,1.3,-30,1.1,-11,-1,5
O=c1cc(CSc2nnc(COc3ccccc3Cl)o2)nc2sccn12,0.5,53*,0.1,88*,-3,-18
O=C(NCC(c1cccs1)N1CCOCC1)c1ccc(Cl)c([N+](=O)[O-])c1 (centres undefined),·,·,·,·,9,-12
CC(=O)c1oc2ccccc2c1N,0.9,6,0.9,12,3,-11
O=C1CSC(c2ccccn2)N1c1cccc(Cl)c1 (centres undefined),1,0,1,3,-3,-7
CCOC(=O)Cc1csc(Nc2ccc(Cl)cc2)n1,·,·,·,·,-7,-1
CC(C)(C)NC(=O)CN(C(=O)CS(=O)CC(=O)Nc1ccc(F)cc1)c1ccccc1 (centres undefined),0.3,71*,0.9,7,-6,-9
O=C(CN1C(=O)/C(=C\c2ccc(F)cc2)Oc2ccccc21)NCc1ccco1,·,·,·,·,20,-7
C=CCn1c(SCC#N)nc2c(c1=O)C(C)(C)Cc1ccccc1-2,0.6,41,0.7,28,·,·
Cc1ccc(C(=O)Nc2ccccc2OC(F)F)cc1,1,-5,0.8,17,-4,2
SMILES,CYP2C9 activ,CYP2C9 inh,CYP2C19 activ,CYP2C19 inhib,CD11b adhes enh,CD11b adhes inh
COCc1cc(C)nc(N2CCN(Cc3ccccc3)CC2)c1C#N,0.9,14,0.1,95*,3,52*
O=S1(=O)C=CC(N2CCOCC2)C1 (centres undefined),1.2,-20,1.1,-12,-4,-2
C=CCn1c(-c2cccs2)nc2ccccc21,0.6,38,0.3,66*,-1,-12
Cc1ccc2c(c1)[nH]c1c(=O)n(CCC3=CCCCC3)cnc12,0.9,7,0.4,55*,3,4
Cc1ccc(NC(=S)N(Cc2ccco2)C2CCN(C(C)C)CC2)cc1,·,·,·,·,-1,11
COc1cc(C2C(C#N)=C(N)N(c3cccnc3)C3=C2C(=O)CC(C)(C)C3)ccc1O (centres undefined),0.9,9,1.1,-9,1,-5
O=C1NC(=Nc2ccccc2)S/C1=C\c1cccn1-c1ccccc1,1.7,-67,0.8,18,-5,51
COc1ccc(N=C2SC(CC(=O)Nc3ccc(OC)cc3OC)C(=O)N2C)cc1 (centres undefined),0.5,52*,0.5,49,-1,-3
COC(=O)CCC(=O)Nc1ccc(S(=O)(=O)N2CCCCCC2)cc1,0.6,43,0.8,22,10,-47
O=C(Cn1c(=O)n(CC2CCCO2)c(=O)c2ccccc21)c1ccc(Cl)c(Cl)c1 (centres undefined),0.7,33,0.9,6,-3,-11
O=C(COC(=O)Cc1cccs1)Nc1ccc(F)c(F)c1F,0.8,25,0.3,75*,-2,6
CCOc1ccc(-n2cc(C(=O)N3CCC(C)CC3)c3cc(OC)c(OC)cc3c2=O)cc1,0.8,20,0.8,16,-1,6
O=C(c1ccco1)N1CCN(CC(=O)N2c3ccccc3CCc3ccccc32)CC1,0.4,61*,0.8,17,8,-10
COc1ccc(NC(=O)CCNC(C)=O)cc1NS(=O)(=O)c1ccc(F)cc1,0.7,29,0.5,52*,4,4
O=[N+]([O-])c1c(C(Cl)Cl)nn(-c2ccccc2)c1N1CCCC1,0.6,38,0.4,56*,-4,8
COc1cc2nc(SCc3ccc(C(F)(F)F)cc3)n(Cc3cccs3)c(=N)c2cc1OC,0.9,6,1.1,-11,36,12
COc1cccc(NC(=O)Cn2cnc3sc(C)c(S(=O)(=O)N4CCCCC4)c3c2=O)c1,0.3,66*,0.8,18,-3,20
O=C(Nc1ccccc1C(=O)NCc1ccccc1)c1ccco1,0.3,74*,0.5,54*,4,-21
Cc1ccc(-c2noc(CCC(=O)NC3CCN(Cc4ccccc4)CC3)n2)cc1,0.3,72*,0.5,55*,-4,5
CCCn1c(SCC(=O)c2cc(C)c(C)cc2C)n[nH]c1=O,0.3,74*,0.6,38,-2,5
Fc1ccccc1N1CCN(C(c2ccccn2)c2nnnn2C2CCCCC2)CC1 (centres undefined),0.2,77*,0.2,80*,0,-1
O=C(CSc1nnnn1C1CCCC1)c1ccc2c(c1)OCCO2,0.7,27,0.8,23,-1,8
Cc1cccc(C(=O)Oc2ccccc2/C=N/Nc2ccc([N+](=O)[O-])cc2)c1,·,·,·,·,45,-18
CN(C(=O)c1ccco1)c1nc2c(s1)CCCC2,0.4,62*,0.6,45,-1,10
O=C(OCCN1CCCC1=O)c1cc(F)c(F)c(F)c1F,·,·,·,·,-1,0
COc1ccc(N(C(C)C(=O)NCc2ccco2)S(C)(=O)=O)cc1 (centres undefined),0.9,8,0.9,6,3,-1
COc1ccc2cc(CN(CC3CCCO3)S(=O)(=O)c3ccccc3)c(=O)[nH]c2c1 (centres undefined),0.1,86*,1.2,-17,-3,10
CCOc1ccc(CN(C)CC(=O)Nc2ccc(N3CCOCC3)cc2)cc1OC,·,·,·,·,14,14
